In ChEMBL document CHEMBL1961873, “Compounds: GSK PKIS; Assays: Nanosyn kinase panel” (2012) one finds inhibition data, which are given here for 13 molecules.

By inhibition is commonly meant the relative decrease from the control value, in per cent.

Assay [1] has as its target Platelet-derived growth factor receptor beta (Homo sapiens) (UniProt P09619). To be noted: at 1 µM.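 Further: each value is a mean percent inhibition.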
For assay [2], the target named is Tyrosine-protein kinase FRK (Homo sapiens) (UniProt P42685). Conditions: at 0.1 µM.
Assay [3] has the same target. Conditions: at 1 µM.
The target of assay [4] is Protein-tyrosine kinase 2-beta (Homo sapiens) (UniProt Q14289). To be noted: at 0.1 µM.
The target is the same in assay [5]. To be noted: at 1 µM.
The target in assay [6] is Proto-oncogene tyrosine-protein kinase receptor Ret (Homo sapiens) (UniProt P07949). Conditions: at 0.1 µM.
Assay [7] has the same target. Conditions: at 1 µM.
Assay [8] deals with Proto-oncogene tyrosine-protein kinase receptor Ret (Homo sapiens), P07949 [V804L]. Conditions: at 0.1 µM.
The test system is the same in assay [9]. Conditions: at 1 µM.
Assay [10] concerns Proto-oncogene tyrosine-protein kinase receptor Ret (Homo sapiens), P07949 [Y791F]. Conditions: at 0.1 µM.
The test system is the same in assay [11]. To be noted: at 1 µM.
The target in assay [12] is Macrophage-stimulating protein receptor (Homo sapiens) (UniProt Q04912). To be noted: at 0.1 µM.
Assay [13] shares this target. To be noted: at 1 µM.
In assay [14] the target is Proto-oncogene tyrosine-protein kinase ROS (Homo sapiens) (UniProt P08922). To be noted: at 0.1 µM.
Assay [15] has the same target. Conditions: at 1 µM.
Assay [16] has as its target Proto-oncogene tyrosine-protein kinase Src (Homo sapiens) (UniProt P12931). Conditions: at 0.1 µM.
The target is the same in assay [17]. Conditions: at 1 µM.
The target in assay [18] is Tyrosine-protein kinase Srms (Homo sapiens) (UniProt Q9H3Y6). To be noted: at 0.1 µM.
Assay [19] shares this target. To be noted: at 1 µM.
Assay [20] concerns the target Tyrosine-protein kinase SYK (Homo sapiens) (UniProt P43405). Conditions: at 0.1 µM.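 Further: reported percentages are mean inhibition values for SYK.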

Chain of Macrophage-stimulating protein receptor (Homo sapiens) (Q04912 25-304 limits assumed): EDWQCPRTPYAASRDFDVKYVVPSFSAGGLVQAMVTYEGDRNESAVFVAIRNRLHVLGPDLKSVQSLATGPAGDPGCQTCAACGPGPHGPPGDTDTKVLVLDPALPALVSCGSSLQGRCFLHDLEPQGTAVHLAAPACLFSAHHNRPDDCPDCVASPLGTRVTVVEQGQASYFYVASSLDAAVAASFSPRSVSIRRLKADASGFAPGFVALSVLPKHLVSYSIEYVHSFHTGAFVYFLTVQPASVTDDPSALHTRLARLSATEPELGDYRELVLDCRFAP
Chain of Macrophage-stimulating protein receptor (Homo sapiens) (Q04912 310-1400 limits assumed): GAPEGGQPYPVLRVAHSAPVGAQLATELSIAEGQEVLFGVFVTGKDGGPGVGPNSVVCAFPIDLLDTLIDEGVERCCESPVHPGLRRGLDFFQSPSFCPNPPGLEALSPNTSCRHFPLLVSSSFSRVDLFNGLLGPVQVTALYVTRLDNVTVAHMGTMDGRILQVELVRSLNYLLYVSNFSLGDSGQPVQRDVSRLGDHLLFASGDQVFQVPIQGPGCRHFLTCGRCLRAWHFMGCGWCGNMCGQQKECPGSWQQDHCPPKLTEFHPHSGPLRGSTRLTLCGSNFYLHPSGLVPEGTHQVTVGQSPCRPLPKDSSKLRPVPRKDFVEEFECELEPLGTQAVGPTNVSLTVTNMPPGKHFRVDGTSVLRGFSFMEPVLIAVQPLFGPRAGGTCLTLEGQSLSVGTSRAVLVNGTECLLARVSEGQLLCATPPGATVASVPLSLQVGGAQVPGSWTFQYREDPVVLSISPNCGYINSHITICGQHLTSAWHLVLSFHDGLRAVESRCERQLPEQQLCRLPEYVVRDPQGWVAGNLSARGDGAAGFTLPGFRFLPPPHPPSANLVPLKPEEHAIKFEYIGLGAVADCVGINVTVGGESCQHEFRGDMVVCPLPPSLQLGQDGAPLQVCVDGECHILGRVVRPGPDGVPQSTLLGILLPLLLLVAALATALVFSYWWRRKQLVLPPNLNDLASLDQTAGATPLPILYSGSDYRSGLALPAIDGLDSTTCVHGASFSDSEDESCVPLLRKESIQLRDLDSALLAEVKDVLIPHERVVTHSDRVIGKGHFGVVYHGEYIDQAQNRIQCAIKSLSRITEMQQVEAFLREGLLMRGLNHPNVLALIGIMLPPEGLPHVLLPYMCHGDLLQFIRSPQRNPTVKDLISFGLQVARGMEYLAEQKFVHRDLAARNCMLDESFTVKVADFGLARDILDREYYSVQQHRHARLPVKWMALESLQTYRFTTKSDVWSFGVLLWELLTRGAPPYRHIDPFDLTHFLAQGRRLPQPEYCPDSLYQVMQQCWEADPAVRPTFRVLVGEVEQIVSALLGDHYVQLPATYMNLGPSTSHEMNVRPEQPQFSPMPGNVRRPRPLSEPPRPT
Chain of Proto-oncogene tyrosine-protein kinase receptor Ret (Homo sapiens) (P07949 whole entry): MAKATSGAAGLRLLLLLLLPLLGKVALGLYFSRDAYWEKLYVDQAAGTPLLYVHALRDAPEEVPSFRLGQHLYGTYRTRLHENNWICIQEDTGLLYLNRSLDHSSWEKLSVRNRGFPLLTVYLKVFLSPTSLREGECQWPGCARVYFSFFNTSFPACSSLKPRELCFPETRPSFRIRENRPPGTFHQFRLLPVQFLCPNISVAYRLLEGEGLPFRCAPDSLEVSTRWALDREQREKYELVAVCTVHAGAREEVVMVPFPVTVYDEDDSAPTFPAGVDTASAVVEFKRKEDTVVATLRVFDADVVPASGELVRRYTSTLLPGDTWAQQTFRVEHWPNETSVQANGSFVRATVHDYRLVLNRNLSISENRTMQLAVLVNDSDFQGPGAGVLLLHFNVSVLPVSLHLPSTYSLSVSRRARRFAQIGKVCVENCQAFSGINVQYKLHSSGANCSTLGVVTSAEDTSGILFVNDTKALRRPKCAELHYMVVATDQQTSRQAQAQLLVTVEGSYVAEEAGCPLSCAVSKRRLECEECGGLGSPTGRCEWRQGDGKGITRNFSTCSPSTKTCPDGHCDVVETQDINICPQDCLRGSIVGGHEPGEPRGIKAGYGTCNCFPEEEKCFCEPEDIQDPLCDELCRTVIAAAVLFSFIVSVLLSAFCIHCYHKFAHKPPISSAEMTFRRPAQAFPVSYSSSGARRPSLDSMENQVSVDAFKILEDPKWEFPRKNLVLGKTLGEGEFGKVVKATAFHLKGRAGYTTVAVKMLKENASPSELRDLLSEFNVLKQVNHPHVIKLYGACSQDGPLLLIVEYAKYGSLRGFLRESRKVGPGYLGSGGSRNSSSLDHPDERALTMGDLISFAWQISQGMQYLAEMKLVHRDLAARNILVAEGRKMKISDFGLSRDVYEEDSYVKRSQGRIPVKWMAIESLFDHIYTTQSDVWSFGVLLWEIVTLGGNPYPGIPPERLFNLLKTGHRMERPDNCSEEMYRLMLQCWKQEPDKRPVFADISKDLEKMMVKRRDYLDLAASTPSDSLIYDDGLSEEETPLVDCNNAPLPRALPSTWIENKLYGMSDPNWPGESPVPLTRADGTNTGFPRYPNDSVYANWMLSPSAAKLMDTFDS
Chain of Tyrosine-protein kinase FRK (Homo sapiens) (P42685 whole entry): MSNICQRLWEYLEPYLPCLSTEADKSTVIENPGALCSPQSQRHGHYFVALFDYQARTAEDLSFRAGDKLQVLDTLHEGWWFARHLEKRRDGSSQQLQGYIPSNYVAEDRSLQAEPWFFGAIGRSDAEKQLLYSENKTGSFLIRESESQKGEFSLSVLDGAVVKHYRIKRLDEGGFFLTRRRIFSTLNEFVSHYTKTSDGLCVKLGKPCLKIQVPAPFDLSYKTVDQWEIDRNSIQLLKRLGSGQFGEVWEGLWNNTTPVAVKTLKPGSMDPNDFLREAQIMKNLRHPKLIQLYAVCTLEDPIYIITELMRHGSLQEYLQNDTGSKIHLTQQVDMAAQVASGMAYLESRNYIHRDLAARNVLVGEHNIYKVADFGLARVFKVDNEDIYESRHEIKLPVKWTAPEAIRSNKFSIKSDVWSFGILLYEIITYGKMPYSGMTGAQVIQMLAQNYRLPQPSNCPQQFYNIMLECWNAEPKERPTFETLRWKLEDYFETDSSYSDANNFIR
Chain of Proto-oncogene tyrosine-protein kinase Src (Homo sapiens) (P12931 2-536 limits assumed): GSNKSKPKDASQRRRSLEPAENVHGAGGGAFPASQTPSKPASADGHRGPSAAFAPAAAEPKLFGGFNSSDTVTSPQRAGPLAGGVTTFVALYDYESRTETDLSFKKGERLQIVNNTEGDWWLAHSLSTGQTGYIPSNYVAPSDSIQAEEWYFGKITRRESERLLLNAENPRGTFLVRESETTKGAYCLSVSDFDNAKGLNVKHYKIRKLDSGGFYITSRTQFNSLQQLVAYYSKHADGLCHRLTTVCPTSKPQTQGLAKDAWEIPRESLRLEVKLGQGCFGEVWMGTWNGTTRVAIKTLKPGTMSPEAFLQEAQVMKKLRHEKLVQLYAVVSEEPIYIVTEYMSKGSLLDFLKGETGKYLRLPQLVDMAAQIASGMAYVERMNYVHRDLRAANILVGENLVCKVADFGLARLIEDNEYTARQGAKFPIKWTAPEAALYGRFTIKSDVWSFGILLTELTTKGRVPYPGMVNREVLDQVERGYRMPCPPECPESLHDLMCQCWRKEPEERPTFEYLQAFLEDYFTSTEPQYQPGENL
Chain of Proto-oncogene tyrosine-protein kinase receptor Ret (Homo sapiens), P07949 [Y791F] (P07949 whole entry Y791F): as the sequence (P07949 whole entry) above, with Y791F counted along it
Chain of Platelet-derived growth factor receptor beta (Homo sapiens) (P09619 whole entry): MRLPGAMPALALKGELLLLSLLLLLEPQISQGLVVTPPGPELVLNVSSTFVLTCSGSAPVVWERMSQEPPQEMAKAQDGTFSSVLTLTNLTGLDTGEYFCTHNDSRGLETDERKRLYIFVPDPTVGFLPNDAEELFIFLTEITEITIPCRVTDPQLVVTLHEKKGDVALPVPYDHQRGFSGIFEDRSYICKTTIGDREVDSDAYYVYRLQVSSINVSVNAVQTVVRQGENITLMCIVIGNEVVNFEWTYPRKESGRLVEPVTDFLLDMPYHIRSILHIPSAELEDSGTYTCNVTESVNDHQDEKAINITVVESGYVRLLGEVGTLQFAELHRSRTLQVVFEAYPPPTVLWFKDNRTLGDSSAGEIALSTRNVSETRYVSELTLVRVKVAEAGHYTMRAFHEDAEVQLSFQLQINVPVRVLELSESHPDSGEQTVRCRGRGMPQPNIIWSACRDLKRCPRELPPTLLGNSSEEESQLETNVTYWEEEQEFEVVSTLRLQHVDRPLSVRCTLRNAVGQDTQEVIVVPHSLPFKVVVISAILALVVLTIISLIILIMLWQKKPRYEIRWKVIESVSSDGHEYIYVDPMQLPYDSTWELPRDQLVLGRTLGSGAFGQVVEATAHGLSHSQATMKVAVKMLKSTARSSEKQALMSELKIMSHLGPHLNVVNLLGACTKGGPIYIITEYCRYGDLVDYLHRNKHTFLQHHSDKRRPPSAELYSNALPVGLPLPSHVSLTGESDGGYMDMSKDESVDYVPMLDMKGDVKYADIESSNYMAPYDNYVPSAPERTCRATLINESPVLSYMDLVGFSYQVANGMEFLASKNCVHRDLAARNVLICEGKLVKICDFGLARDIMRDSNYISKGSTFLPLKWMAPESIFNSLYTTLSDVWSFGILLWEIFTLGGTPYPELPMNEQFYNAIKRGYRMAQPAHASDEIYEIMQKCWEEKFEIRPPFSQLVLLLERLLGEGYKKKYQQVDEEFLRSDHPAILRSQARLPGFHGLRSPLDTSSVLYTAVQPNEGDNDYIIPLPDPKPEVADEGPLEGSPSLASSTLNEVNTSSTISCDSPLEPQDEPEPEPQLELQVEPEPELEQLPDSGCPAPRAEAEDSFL
Chain of Proto-oncogene tyrosine-protein kinase receptor Ret (Homo sapiens), P07949 [V804L] (P07949 whole entry V804L): as the sequence (P07949 whole entry) above, with V804L counted along it

Turning to `CCCN(CCS(C)(=O)=O)Cc1ccc(-c2ccc3ncnc(Nc4ccc(OCc5cccc(F)c5)c(Cl)c4)c3c2)o1`, the inhibition in [1] is 8.69%; in assay [2], 0.49%; in assay [3] it was 2.46%; in assay [4] it was 3.28%; in assay [5], -1.09%; in assay [6], 4.68%. The inhibition was 7.59% in assay [7]; 1.01% in [8]; 5.01% in [9]; 2.4% in assay [10]; 2.22% in assay [11]; 2.96% in assay [12]. Besides, the inhibition in [13] worked out at 4.1%; in assay [14], 2.72%; in assay [15] it was 6.67%; in assay [16], 3.8%; in assay [17], 6.22%; in assay [18] it was 1.1%. The inhibition in [19] is 2.29%; in assay [20], -1.64%.
On to `COc1cc2ncn(-c3cc(OCc4ccccc4C(F)(F)F)c(C(=O)N(C)C)s3)c2cc1OC`, for which the inhibition in assay [1] was 34.4%; in assay [2], 0.68%; in assay [3], -0.25%; in assay [4], -0.29%; in assay [5] it was -5.44%; in assay [6], 3.06%. Also, the inhibition in assay [7] came out at 22.1%; in assay [8], 0.43%; in [9] it was 7.17%; in [10], 1.87%; in [11] it was 23.4%; in [12], 1.82%. In addition, the inhibition in [13] was -1.06%; in assay [14], 1.8%; in assay [15], 2.67%; in [16] it was 0.91%; in [17], 3.6%; in assay [18] it was 1.16%. Further, the results for the inhibition in [19] and in [20] were 1.35% and 4.44%, respectively.
Take `[O-][S+]1CCN(Cc2ccc(-c3ccc4ncnc(Nc5ccc(OCc6cccc(F)c6)c(Cl)c5)c4c3)o2)CC1`: the inhibition in assay [1] came out at 8%; in assay [2], 4.01%; in assay [3], 4.89%; in assay [4], 4.76%; in assay [5] it was 11.7%; in assay [6], 3.9%. Besides, the inhibition in assay [7] was determined as 8.36%; in [8] it was 7.71%; in assay [9], 16.5%; in assay [10] it was 6.06%; in [11] it was 9.63%; in assay [12] it was 3.82%. Besides, the inhibition worked out at 6.8% in assay [13]; 4.15% in assay [14]; 2.36% in assay [15]; 8.56% in [16]; 10.2% in assay [17]; 0.4% in assay [18]. Also, the inhibition in assay [19] was -1.62%; in assay [20], 2.13%.
Take `CCNC(=O)O[C@H]1CN[C@H](C#Cc2cc3ncnc(Nc4ccc(OCc5cccc(F)c5)c(Cl)c4)c3s2)C1`: the inhibition in assay [1] stood at 5.63%; in [2], 1.7%; in [3] it was 1.79%; in assay [4] it was 9.03%; in assay [5], 7.74%; in [6] it was 2%. For the same molecule, the inhibition in assay [7] is 3.91%; in assay [8], 2.16%; in [9] it was 0.84%; in assay [10], 1.93%; in [11], 2.83%; in [12] it was 3.96%. The inhibition in assay [13] was 3.52%; in assay [14], 4.68%; in assay [15], 3.52%; in [16] it was 0.25%; in assay [17], 6.91%; in assay [18], -0.91%. The inhibition was -2.79% in [19] and -1.96% in [20].
Consider `COc1cccc(-n2ncc3c(N/N=C/c4ccc(F)cc4)ncnc32)c1`, for which the inhibition in [1] was 45.3%; in [2], 4.95%; in [3], 1.58%; in assay [4], 8.88%; in assay [5], 13.6%; in assay [6] it was 5.24%. The inhibition came out at 14.9% in assay [7]; 2.47% in assay [8]; 7.65% in assay [9]; 1.26% in [10]; 18.6% in [11]; 3.4% in assay [12]. In addition, the inhibition in [13] is 13.7%; in assay [14], 3.85%; in [15], 8.02%; in assay [16], 14.6%; in assay [17], 49.2%; in assay [18], -1.01%. Further, the inhibition is 3.9% in assay [19] and -4.34% in assay [20].
As to `CN(C)CCOc1ccc(-c2nc(-c3ccncc3)c(-c3ccc4c(c3)CC/C4=N\O)[nH]2)cc1`, the inhibition in [1] stood at 15.7%; in assay [2], 2.18%; in assay [3], 1.99%; in assay [4] it was 5.76%; in [5], 10.5%; in [6] it was 5.96%. The inhibition in assay [7] is 7.06%; in assay [8], 3.07%; in assay [9], 6.45%; in assay [10], 2.28%; in [11] it was 20.2%; in assay [12], -1.14%. Also, the inhibition was 7.41% in [13]; 3.61% in assay [14]; 5.38% in [15]; 0.25% in [16]; 11.9% in [17]; -1.81% in assay [18]. Moreover, the inhibition in [19] is -0.6%; in assay [20], -2.98%.
For the molecule `Fc1ccc(-c2nn3ccccc3c2-c2ccncc2)cc1`, the inhibition turned out to be 12.7% in assay [1]; 0.42% in assay [2]; 1.58% in assay [3]; 3.99% in assay [4]; 4.06% in [5]; 1.59% in assay [6]. The inhibition in assay [7] was 5.12%; in assay [8], 0.36%; in [9] it was 1.74%; in assay [10], 4.32%; in assay [11] it was 7.11%; in [12], 3.62%. Further, the inhibition was 3.94% in assay [13]; 1.35% in assay [14]; 3.41% in assay [15]; -0.8% in assay [16]; 5% in assay [17]; -1.74% in assay [18]. Besides, the figures for the inhibition in assay [19] and in [20] were 0.28% and 2.26%, respectively.
Take `N#Cc1c(NC(=O)CN2CCOCC2)sc2c1CCCC2`: the inhibition in assay [1] came out at 8.2%; in assay [2], 2.9%; in assay [3], 1.5%; in assay [4], 9.37%; in assay [5] it was 14.3%; in [6], 4.27%. Also, the inhibition is 7.18% in [7]; 1.54% in assay [8]; 8.77% in [9]; 5.41% in [10]; 8.63% in [11]; -0.19% in assay [12]. Besides, the inhibition is 6.37% in assay [13]; 6.7% in assay [14]; 13% in assay [15]; -1.56% in assay [16]; 7.9% in [17]; -1.35% in [18]. Also, the inhibition in assay [19] was 0.73%; in assay [20], -0.42%.
Take `CC(C)(CO)CNC(=O)c1ccc2c(c1)/C(=N/Nc1ccc(S(N)(=O)=O)cc1)C(=O)N2`: the inhibition in assay [1] is 72.3%; in assay [2], -0.08%; in [3], -0.01%; in [4], -4.01%; in assay [5], 18.8%; in assay [6] it was 9.94%. In addition, the inhibition was 49.1% in [7]; 33.5% in assay [8]; 72.5% in assay [9]; 13.8% in assay [10]; 56.3% in assay [11]; 3.52% in [12]. For the same molecule, the inhibition in assay [13] is 2.41%; in [14], 0.74%; in assay [15], 3.7%; in assay [16], 5.77%; in assay [17] it was 34.2%; in assay [18], -0.93%. The inhibition in [19] was found to be 0.39%; in [20] it was 0.61%.
On to `Clc1ccc(-c2nn3ncccc3c2-c2ccnc(Nc3ccccc3)n2)cc1`, for which the inhibition in [1] was 39.4%; in assay [2], 0.95%; in assay [3] it was 3.48%; in assay [4] it was 7.96%; in [5] it was 14.7%; in [6], 8.76%. In addition, the inhibition in assay [7] is 42%; in assay [8] it was 4.29%; in assay [9], 4.92%; in assay [10], 9.6%; in assay [11] it was 42.2%; in assay [12] it was -2.2%. In addition, the inhibition was 4.63% in assay [13]; 4.17% in assay [14]; 9.1% in assay [15]; 6.5% in [16]; 39.3% in [17]; 1.99% in assay [18]. Besides, the inhibition is 5.97% in assay [19] and -4.66% in [20].
Consider `CCn1c(-c2nonc2N)nc2ccccc21`, for which the inhibition in [1] worked out at 5.69%; in assay [2] it was 0.05%; in [3] it was 1.69%; in assay [4], 4.43%; in assay [5], 7.84%; in assay [6] it was 1.65%. The inhibition in [7] amounted to 3.15%; in assay [8] it was 2.56%; in assay [9], 0.52%; in [10], 4.13%; in [11], 3.18%; in [12] it was 1.17%. For the same molecule, the inhibition in assay [13] was found to be 2.21%; in [14] it was 9.11%; in assay [15], 15.9%; in assay [16], 11.4%; in assay [17] it was 6.84%; in assay [18], 1.09%. Moreover, the inhibition in assay [19] worked out at 2.1%; in [20] it was 0.68%.
For the molecule `O=C(O[C@H]1CN[C@H](C#Cc2cc3ncnc(Nc4ccc(Cc5ccccc5)cc4)c3s2)C1)N1CCOCC1`, the inhibition is 0.85% in assay [1]; 1.3% in assay [2]; 1.99% in assay [3]; 0.11% in assay [4]; -6.94% in [5]; 3.39% in assay [6]. Moreover, the inhibition was 5.06% in assay [7]; 1.75% in [8]; 2.21% in assay [9]; 1.94% in assay [10]; 4.61% in assay [11]; 2.34% in [12]. The inhibition in assay [13] was 3.27%; in assay [14], -0.61%; in assay [15] it was 2.78%; in assay [16] it was 3.84%; in assay [17] it was 7.75%; in [18] it was -3.02%. For the same molecule, the inhibition in assay [19] was -2.02%; in assay [20] it was -0.1%.
In the case of `CCc1nn2ncccc2c1-c1ccnc(NC2CC2)n1`, the inhibition in assay [1] is 13.8%; in assay [2], 1.9%; in [3], 1.77%; in assay [4], -3.19%; in [5], 2.45%; in assay [6] it was 3.64%. The inhibition in assay [7] turned out to be 2.46%; in assay [8] it was 3.6%; in assay [9], 2.94%; in [10] it was 5.5%; in [11] it was 6.92%; in [12], 6.26%. The inhibition in assay [13] stood at 6.01%; in [14], 4.86%; in assay [15], 5.32%; in assay [16], 6.38%; in [17], 7.08%; in [18], 1.77%. Also, the values for the inhibition in assay [19] and in assay [20] were 1.02% and 0.63%, respectively.
